Data published in the supplement of paper PMC10849652.
About 7,900 targets were measured; listed, in parts, are those with a hit and a random draw of the rest. About 0.6% of all pairs of compound and target were hits.

Experiments:
Test in all cases: log2 fold change, soluble protein after heating vs DMSO (PISA); higher = thermal stabilisation; K562 cells, 10 uM, 30 min; active = over 0.2 and 3.5 SD of the protein, either way, in both replicates (recomputed)
[1] = compound: COc1cc2nc(-c3cc(F)ccc3O)nc(N[C@@H]3CNC[C@H]3C(C)(C)O)c2cc1OC
Procedure, shortened: (§1)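 K562 cells at 2×10^6 cells/mL were treated with 10 μM compound for 30 min. Aliquots were heated for 3 min across 48°C-58°C, pooled, and extracted in PBS with 0.5% NP-40 at 4°C; soluble protein was the supernatant after 21,000xg for 90 min. Soluble protein was quantified by TMTpro 16plex LC-MS/MS with channel sums equalised, and reported as log2 fold change in thermal stability against DMSO controls, with values from duplicates.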

[2] = compound: COc1cccc2cc(-c3nc([C@H]4CC[C@H](C(=O)O)CC4)n4ncnc(N)c34)[nH]c12
Procedure, shortened: as §1

lapatinib = compound: CS(=O)(=O)CCNCc1ccc(-c2ccc3ncnc(Nc4ccc(OCc5cccc(F)c5)c(Cl)c4)c3c2)o1 [lapatinib]
Procedure, shortened: as §1

alisertib = compound: COc1cc(Nc2ncc3c(n2)-c2ccc(Cl)cc2C(c2c(F)cccc2OC)=NC3)ccc1C(=O)O [alisertib]
Procedure, shortened: as §1

pictilisib = compound: CS(=O)(=O)N1CCN(Cc2cc3nc(-c4cccc5[nH]ncc45)nc(N4CCOCC4)c3s2)CC1 [pictilisib]
Procedure, shortened: as §1

filanesib = compound: CON(C)C(=O)N1N=C(c2cc(F)ccc2F)S[C@@]1(CCCN)c1ccccc1 [filanesib]
Procedure, shortened: as §1

zotarolimus = compound: CO[C@H]1C[C@@H]2CC[C@@H](C)[C@@](O)(O2)C(=O)C(=O)N2CCCC[C@H]2C(=O)O[C@H]([C@H](C)C[C@@H]2CC[C@H](n3cnnn3)[C@H](OC)C2)CC(=O)[C@H](C)/C=C(\C)[C@@H](O)[C@@H](OC)C(=O)[C@H](C)C[C@H](C)/C=C/C=C/C=C/1C [zotarolimus]
Procedure, shortened: as §1

idasanutlin = compound: COc1cc(C(=O)O)ccc1NC(=O)[C@@H]1N[C@@H](CC(C)(C)C)[C@](C#N)(c2ccc(Cl)cc2F)[C@H]1c1cccc(Cl)c1F [idasanutlin]
Procedure, shortened: as §1

gefitinib = compound: COc1cc2ncnc(Nc3ccc(F)c(Cl)c3)c2cc1OCCCN1CCOCC1 [gefitinib]
Procedure, shortened: as §1

[3] = compound: COC1=CC=C(C=C1)CN2C=CC3=C2C=C(C=C3)C(=O)NO
Procedure, shortened: as §1

Measured: log2 fold change

CSNK1A1 isoform 3 (UniProt P48729)
Sequence of UniProt P48729 (P48729 whole entry, looked up): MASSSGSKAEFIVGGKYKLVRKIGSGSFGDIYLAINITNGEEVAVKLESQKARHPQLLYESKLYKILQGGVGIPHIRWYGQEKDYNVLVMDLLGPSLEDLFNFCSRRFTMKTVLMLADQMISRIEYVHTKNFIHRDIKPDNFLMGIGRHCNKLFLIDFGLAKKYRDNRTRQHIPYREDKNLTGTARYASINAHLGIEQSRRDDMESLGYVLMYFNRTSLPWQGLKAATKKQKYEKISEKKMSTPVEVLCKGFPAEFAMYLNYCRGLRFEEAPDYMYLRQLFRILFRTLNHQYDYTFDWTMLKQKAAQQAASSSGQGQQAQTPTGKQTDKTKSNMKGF
inactive: [1] -0.006 | [2] 0.091 | lapatinib 0.129

CFAP58 (UniProt Q5T655)
inactive: alisertib -0.156 | [1] 0 | [2] 0.032 | lapatinib 0.001 | pictilisib 0.122

CLPTM1L (UniProt G5E9Z2)
inactive: filanesib -0.235 | zotarolimus -0.101 | idasanutlin -0.446 | alisertib -0.199 | gefitinib -0.142 | [2] 0.099

CORO2A (UniProt Q92828)
Sequence of UniProt Q92828 (Q92828 whole entry, looked up): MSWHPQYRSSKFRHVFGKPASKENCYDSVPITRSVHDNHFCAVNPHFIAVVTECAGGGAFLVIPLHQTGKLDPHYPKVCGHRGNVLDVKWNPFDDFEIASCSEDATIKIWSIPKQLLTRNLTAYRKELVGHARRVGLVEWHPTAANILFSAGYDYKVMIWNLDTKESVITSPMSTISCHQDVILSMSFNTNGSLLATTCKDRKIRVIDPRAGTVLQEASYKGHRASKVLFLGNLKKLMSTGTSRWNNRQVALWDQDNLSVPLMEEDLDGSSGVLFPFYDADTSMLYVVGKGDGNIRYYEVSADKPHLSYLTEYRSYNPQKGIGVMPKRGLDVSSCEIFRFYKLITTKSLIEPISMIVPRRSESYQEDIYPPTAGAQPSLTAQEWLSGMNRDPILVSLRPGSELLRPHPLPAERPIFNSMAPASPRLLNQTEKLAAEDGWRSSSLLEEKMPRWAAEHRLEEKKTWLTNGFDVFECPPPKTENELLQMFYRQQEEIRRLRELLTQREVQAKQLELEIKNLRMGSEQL
inactive: filanesib -0.035 | zotarolimus -0.049 | idasanutlin -0.071 | alisertib 0.035 | [1] -0.057 | gefitinib -0.097 | [2] -0.02 | lapatinib -0.011 | pictilisib -0.11

CDK19 (UniProt Q9BWU1)
inactive: filanesib 0.154 | zotarolimus -0.069 | idasanutlin -0.161 | alisertib 0.234 | [1] 0.138 | gefitinib -0.095 | [2] -0.045 | lapatinib -0.192 | pictilisib 0.073

CCNL1 (UniProt Q9UK58)
inactive: alisertib 0.119 | [2] 0.167

CDK2AP2 (UniProt O75956)
inactive: [3] 0.078 | zotarolimus -0.022 | idasanutlin -0.043 | alisertib -0.019 | gefitinib -0.009 | [2] -0.11

COMMD3-BMI1 (UniProt R4GMX3)
inactive: filanesib -0.08 | zotarolimus -0.12 | idasanutlin 0.093 | gefitinib -0.029 | lapatinib -0.445 | pictilisib 0.135
active: [1] 0.519

CRTC3 (UniProt Q6UUV7)
active: [1] -0.86
inactive: filanesib 0.015 | zotarolimus -0.059 | alisertib 0.202 | [2] -0.107 | lapatinib 0.078

CARD9 (UniProt Q9H257)
inactive: [3] -0.062 | idasanutlin 0.169

CHPT1 (UniProt Q8WUD6)
inactive: filanesib -0.345 | zotarolimus -0.017 | idasanutlin -0.018 | alisertib -0.136 | [1] -0.009 | gefitinib 0.013 | [2] -0.015 | lapatinib 0.159 | pictilisib -0.096

CCNT2 (UniProt O60583)
Sequence of UniProt O60583 (O60583 whole entry, looked up): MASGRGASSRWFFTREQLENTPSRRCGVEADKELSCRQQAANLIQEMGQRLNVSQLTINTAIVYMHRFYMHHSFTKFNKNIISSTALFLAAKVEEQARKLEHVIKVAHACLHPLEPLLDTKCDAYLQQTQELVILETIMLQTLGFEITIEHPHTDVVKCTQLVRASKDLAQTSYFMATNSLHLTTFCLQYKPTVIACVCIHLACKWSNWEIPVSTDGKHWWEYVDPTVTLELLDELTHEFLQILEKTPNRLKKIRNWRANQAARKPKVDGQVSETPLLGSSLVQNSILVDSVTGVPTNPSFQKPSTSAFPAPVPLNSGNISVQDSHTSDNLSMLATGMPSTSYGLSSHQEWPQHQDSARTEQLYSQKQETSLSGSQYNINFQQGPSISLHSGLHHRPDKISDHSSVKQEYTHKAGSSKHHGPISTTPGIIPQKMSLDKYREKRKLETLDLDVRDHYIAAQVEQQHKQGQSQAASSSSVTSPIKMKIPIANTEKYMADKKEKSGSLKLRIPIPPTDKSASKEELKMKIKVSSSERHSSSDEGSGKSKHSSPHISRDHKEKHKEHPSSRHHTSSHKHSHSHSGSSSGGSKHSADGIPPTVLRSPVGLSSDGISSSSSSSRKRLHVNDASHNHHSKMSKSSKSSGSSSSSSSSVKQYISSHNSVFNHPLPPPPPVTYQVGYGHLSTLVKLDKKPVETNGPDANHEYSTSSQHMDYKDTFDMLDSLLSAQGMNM
inactive: filanesib 0.102 | idasanutlin 0.143 | alisertib 0.039 | [1] -0.291 | gefitinib 0.163 | [2] -0.131 | lapatinib 0.085 | pictilisib 0.121

CAD (UniProt H7BZB3)
inactive: idasanutlin -0.006

CNRIP1 (UniProt Q96F85)
inactive: alisertib 0.075 | [1] 0.282 | gefitinib 0.002 | [2] -0.223 | lapatinib 0.054

CNN1 (UniProt P51911)
Sequence of UniProt P51911 (P51911 whole entry, looked up): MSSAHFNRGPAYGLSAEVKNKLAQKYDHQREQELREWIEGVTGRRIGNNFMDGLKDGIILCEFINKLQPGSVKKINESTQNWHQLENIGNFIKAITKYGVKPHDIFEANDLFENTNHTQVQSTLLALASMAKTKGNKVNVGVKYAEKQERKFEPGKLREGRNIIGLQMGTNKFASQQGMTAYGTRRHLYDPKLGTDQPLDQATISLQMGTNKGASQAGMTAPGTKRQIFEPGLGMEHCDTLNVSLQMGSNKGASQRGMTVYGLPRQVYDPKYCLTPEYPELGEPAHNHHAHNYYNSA
inactive: filanesib -0.051 | zotarolimus 0.047 | idasanutlin -0.048 | alisertib -0.055 | [1] 0.182 | gefitinib -0.14 | [2] 0.059 | lapatinib -0.068 | pictilisib 0.172

CLINT1 (UniProt Q14677)
Sequence of UniProt Q14677 (Q14677 whole entry, looked up): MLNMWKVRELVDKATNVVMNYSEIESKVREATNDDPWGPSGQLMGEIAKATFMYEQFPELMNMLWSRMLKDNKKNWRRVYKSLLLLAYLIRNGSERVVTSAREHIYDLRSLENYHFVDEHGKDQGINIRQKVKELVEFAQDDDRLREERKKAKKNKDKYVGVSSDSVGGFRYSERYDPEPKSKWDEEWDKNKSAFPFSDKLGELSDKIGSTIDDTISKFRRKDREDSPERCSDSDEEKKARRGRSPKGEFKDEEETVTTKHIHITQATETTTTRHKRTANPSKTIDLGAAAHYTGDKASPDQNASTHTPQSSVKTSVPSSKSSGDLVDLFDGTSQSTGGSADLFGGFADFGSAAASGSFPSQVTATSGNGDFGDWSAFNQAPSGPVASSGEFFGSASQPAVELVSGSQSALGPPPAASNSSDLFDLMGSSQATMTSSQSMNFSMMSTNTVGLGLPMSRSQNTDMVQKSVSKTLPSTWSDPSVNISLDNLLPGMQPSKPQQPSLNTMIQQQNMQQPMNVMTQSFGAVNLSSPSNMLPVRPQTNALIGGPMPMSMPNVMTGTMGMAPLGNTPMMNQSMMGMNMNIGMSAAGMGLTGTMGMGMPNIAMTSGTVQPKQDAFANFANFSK
inactive: [3] -0.371 | zotarolimus 0.263 | idasanutlin -0.012 | alisertib -0.137 | gefitinib 0.077 | [2] -0.055

CD68 (UniProt P34810)
inactive: filanesib 0.05 | alisertib -0.126 | [2] -0.025

CNOT4 isoform 9 (UniProt O95628)
inactive: [3] -0.018 | alisertib 0.018 | [1] 0.106 | gefitinib 0.053 | [2] 0.019 | lapatinib -0.083 | pictilisib 0.045
active: zotarolimus -0.373 | idasanutlin -0.334

CCND3 (UniProt P30281)
inactive: zotarolimus -0.035 | idasanutlin -0.036 | alisertib -0.043 | [1] -0.276 | [2] 0.012 | lapatinib 0.083 | pictilisib 0.03

CLCN5 isoform 2 (UniProt P51795)
inactive: [3] -0.011 | zotarolimus -0.004 | gefitinib 0.011

CREB3L2 (UniProt Q70SY1)
Sequence of UniProt Q70SY1 (Q70SY1 whole entry, looked up): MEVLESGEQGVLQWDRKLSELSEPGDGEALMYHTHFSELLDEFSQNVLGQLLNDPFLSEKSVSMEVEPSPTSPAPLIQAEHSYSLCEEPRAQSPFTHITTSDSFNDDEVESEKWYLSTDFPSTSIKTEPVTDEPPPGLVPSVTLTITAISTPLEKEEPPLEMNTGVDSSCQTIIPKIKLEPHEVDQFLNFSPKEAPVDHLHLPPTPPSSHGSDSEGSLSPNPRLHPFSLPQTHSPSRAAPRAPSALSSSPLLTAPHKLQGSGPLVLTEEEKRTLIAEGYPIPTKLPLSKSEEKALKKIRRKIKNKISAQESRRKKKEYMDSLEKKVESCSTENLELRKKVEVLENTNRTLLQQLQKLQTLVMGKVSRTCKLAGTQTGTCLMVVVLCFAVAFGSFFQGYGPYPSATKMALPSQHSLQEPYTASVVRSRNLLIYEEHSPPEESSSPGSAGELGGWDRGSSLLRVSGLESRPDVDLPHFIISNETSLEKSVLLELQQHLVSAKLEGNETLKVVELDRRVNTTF
inactive: [3] 0.584 | zotarolimus 0.042 | idasanutlin 0.045 | alisertib -0.022 | gefitinib -0.154 | [2] 0.176

C5orf30 (UniProt Q96GV9)
Sequence of UniProt Q96GV9 (Q96GV9 whole entry, looked up): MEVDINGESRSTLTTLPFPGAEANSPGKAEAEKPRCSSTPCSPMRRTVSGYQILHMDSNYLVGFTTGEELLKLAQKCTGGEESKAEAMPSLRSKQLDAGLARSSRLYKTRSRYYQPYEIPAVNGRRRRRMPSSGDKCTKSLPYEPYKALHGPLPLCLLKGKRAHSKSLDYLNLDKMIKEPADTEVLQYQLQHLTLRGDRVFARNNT
inactive: idasanutlin 0.022 | [1] -0.094 | lapatinib -0.21

CPNE5 (UniProt Q9HCH3)
inactive: zotarolimus -0.102

CNN3 (UniProt Q15417)
Sequence of UniProt Q15417 (Q15417 whole entry, looked up): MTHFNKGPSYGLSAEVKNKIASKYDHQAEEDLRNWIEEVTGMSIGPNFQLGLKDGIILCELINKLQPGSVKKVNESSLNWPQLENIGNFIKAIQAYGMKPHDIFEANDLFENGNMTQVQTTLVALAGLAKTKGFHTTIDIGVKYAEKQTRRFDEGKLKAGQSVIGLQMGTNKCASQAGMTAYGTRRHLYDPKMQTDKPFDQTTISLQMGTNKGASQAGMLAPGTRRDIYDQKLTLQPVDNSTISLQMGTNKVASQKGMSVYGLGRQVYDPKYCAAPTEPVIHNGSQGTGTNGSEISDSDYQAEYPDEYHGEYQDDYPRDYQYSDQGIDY
inactive: filanesib -0.006 | zotarolimus 0.005 | idasanutlin -0.04 | alisertib -0.031 | [1] 0.111 | gefitinib 0.026 | [2] -0.026 | lapatinib -0.032 | pictilisib 0.04

CCNDBP1 (UniProt O95273)
inactive: filanesib 0.016 | zotarolimus -0.102 | idasanutlin 0.063 | alisertib -0.012 | [2] 0.125 | pictilisib 0.009
active: gefitinib -0.33

CLN3 (UniProt Q13286)
Sequence of UniProt Q13286 (Q13286 whole entry, looked up): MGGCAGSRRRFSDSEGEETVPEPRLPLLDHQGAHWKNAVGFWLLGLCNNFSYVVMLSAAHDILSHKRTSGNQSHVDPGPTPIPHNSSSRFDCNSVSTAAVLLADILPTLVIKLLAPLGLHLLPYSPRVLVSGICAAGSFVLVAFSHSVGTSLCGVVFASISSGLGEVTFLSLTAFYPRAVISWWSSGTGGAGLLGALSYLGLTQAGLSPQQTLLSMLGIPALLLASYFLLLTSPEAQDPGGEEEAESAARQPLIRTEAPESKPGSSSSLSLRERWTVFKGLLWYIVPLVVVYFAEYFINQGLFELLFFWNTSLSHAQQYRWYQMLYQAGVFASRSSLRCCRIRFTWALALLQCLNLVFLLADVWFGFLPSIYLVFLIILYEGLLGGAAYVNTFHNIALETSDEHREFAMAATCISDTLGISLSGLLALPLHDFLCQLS
inactive: [3] 0.008 | zotarolimus -0.1 | alisertib 0 | [1] 0.08 | gefitinib -0.028 | [2] 0.139 | lapatinib -0.059

CD84 (UniProt Q9UIB8)
Sequence of UniProt Q9UIB8 (Q9UIB8 whole entry, looked up): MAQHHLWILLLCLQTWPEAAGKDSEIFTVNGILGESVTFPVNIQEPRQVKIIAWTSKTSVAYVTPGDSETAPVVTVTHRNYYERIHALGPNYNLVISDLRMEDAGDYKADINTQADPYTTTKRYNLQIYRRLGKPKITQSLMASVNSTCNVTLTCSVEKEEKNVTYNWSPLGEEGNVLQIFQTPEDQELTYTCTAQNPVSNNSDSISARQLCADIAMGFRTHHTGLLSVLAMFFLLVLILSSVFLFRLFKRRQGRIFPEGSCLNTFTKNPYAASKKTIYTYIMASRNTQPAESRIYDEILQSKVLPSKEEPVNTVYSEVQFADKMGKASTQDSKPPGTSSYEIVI
inactive: filanesib -0.009 | zotarolimus -0.194 | idasanutlin -0.082

CFAP47 (UniProt Q6ZTR5)
inactive: idasanutlin -0.496 | [1] 0.031 | lapatinib -0.106

CEMIP2 (UniProt Q9UHN6)
inactive: [3] -0.018 | zotarolimus 0.008 | idasanutlin 0.021 | alisertib 0.202 | [1] 0.121 | gefitinib 0.072 | [2] 0.135 | lapatinib 0.026 | pictilisib 0.097

CASP7 isoform 3 (UniProt P55210)
inactive: gefitinib 0.282 | pictilisib 0.234

CRMP1 isoform 2 (UniProt Q14194)
Sequence of UniProt Q14194 (Q14194 whole entry, looked up): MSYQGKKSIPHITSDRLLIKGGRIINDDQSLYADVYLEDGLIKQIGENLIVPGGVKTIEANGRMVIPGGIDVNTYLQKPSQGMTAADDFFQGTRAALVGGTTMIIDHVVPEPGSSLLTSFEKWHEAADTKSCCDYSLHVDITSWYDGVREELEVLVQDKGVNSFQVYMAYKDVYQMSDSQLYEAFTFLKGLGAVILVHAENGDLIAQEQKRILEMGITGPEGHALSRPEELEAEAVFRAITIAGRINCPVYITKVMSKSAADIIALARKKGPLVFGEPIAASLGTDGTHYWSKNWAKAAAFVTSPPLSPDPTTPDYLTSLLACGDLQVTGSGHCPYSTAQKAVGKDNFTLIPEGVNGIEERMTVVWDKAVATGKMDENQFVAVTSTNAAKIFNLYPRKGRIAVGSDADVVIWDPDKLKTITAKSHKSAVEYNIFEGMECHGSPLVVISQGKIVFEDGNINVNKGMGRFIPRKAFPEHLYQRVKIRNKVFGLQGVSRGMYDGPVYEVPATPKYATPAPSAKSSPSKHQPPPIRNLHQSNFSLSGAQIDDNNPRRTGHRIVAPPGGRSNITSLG
inactive: filanesib 0.067 | zotarolimus -0.045 | idasanutlin 0.172 | gefitinib -0.407 | pictilisib 0.107

CCDC187, A0A1W2PQX5
inactive: idasanutlin -0.051 | gefitinib -0.312 | pictilisib 0.191

CASK (UniProt O14936)
inactive: [3] 0.046 | idasanutlin -0.031

CLN8 (UniProt Q9UBY8)
inactive: filanesib 0.068 | zotarolimus 0.13 | idasanutlin -0.145 | alisertib 0.04 | [1] -0.019 | gefitinib 0.075 | [2] -0.015 | lapatinib 0.012

CKS2 (UniProt P33552)
inactive: idasanutlin 0.193 | alisertib -0.029 | [1] 0.184 | gefitinib 0.093 | [2] 0.14 | lapatinib -0.036 | pictilisib -0.666
